The other results are listed elsewhere or left out. Records with an inconclusive call do not appear. Unmarked numbers belong to inactive results. Activity calls are given as the source filed them. The call rests on the fitted dose curve; in most records, active means well fitted inhibition curve with a large enough effect; inconclusive means small, poorly fitted or top-dose-only effect; inactive means no such curve, though single readings can be large or run the other way.
target: RecQ-like DNA helicase BLM (Homo sapiens) (UniProt P54132); experiment: qHTS Confirmation Assay for Inhibitors of Bloom's syndrome helicase (BLM); conditions: BLM DNA unwinding, fluorescence quenching, biochemical; further: nearly all actives have a fitted effect of over 45% in size
Sequence (P54132 whole entry, looked up): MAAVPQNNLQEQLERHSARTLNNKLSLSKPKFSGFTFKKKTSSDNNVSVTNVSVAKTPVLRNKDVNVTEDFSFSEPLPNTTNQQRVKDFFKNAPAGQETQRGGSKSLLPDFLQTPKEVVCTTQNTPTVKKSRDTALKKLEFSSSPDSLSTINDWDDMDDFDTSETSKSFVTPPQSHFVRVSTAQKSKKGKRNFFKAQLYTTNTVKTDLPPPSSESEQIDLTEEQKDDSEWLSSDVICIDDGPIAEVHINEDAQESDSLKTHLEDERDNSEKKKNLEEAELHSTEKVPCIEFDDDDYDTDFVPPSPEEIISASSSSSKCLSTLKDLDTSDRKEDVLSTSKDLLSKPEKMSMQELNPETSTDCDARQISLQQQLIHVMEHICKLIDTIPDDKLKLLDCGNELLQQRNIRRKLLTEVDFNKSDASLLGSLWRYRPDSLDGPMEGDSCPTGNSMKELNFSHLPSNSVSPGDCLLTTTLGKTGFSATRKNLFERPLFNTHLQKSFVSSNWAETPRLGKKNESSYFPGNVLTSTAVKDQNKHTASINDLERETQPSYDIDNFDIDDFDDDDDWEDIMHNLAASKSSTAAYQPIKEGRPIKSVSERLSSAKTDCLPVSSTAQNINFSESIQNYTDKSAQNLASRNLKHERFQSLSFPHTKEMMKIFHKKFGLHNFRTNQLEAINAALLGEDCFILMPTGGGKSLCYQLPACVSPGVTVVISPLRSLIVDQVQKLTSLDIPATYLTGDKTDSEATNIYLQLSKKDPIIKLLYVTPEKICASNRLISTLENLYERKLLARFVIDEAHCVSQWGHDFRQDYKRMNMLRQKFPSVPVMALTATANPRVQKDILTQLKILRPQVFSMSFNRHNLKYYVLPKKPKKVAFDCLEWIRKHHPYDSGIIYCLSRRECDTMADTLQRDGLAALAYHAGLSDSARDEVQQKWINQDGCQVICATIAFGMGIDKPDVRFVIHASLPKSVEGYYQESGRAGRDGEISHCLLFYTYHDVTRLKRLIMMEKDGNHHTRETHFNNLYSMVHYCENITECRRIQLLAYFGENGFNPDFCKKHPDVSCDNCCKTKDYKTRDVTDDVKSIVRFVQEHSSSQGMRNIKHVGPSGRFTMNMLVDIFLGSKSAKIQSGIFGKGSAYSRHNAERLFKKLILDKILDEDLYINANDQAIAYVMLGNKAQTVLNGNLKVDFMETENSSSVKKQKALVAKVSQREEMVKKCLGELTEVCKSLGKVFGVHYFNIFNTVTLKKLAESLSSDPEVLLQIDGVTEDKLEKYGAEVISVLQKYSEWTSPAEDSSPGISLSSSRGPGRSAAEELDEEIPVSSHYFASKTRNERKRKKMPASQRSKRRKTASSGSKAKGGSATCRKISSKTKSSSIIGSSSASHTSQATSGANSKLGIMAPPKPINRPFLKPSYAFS
Source text: Survival of cells and the faithful propagation of the genome depend on elaborate mechanisms of detecting and repairing DNA damage. Treatment of advanced cancer relies on radiation therapy or chemotherapy, which kill cancer cells by causing extensive DNA damage. It is often found, that cancer cells develop resistance to therapy through enhanced activity of DNA repair functions; this has led to an increased interest in developing drugs that interfere with DNA repair, which could sensitize cancer cells to conventional therapy. This validation qHTS assay pertains to human BLM, which is important in resolving abnormal DNA structures formed during replication or homologous recombination. Shutting down the expression of BLM leads to chromosomal instability and higher radiation sensitivity in cultured cells. The validation assay was a fluorescence quenching based kinetic qHTS for BLM Helicase DNA unwinding. The activity was measured as ATP-dependent separation of a 20-bp DNA duplex extended by 30-nt single-stranded tails (forked duplex). The forked DNA substrate was tagged with rhodamine fluorophore (carboxytetramethyl rhodamine, TAMRA) and BHQ-2 (Black Hole Quencher 2) dark quencher. Strand separation results in an increase in the fluorescence of TAMRA (excitation 525 nm, emission 598 nm). This substrate construct operates in a red-shifted region where very few compound library members have been noted to fluoresce (PubChem AIDs 593 and 594). An additional feature of the assay is the inclusion of 2.5 ug/ml poly (dIdC), to reduce interference by compounds such as DNA intercalators, a major source of false inhibitors. Assay Providers: Ian Hickson, University of Oxford Opher Gileadi, Structural Genomics Consortium, University of Oxford Screening Center PI: Austin, C.P. Screening Center: NIH Chemical Genomics Center [NCGC]
Three uL of reaction buffer (25 mM Tris-HCl (pH 8.0), 5 mM NaCl, 2 mM MgCl2, 1mM DTT, 0.01% Tween- 20, and 2.5 ug/ml poly(dI-dC), including enzyme (50 nM BLM), were dispensed into a 1536-well Greiner black assay plate via solenoid-valve based nanoliter dispensers. Compounds (23 nl each in columns 5-48) and control (23 nl each in column 2 as dose-response) were transferred via a Kalypsys pintool equipped with a 1536-pin array. The plates were incubated for 15 min at room temperature, and then 1 ul of substrates (200 nM DNA and 2 mM ATP, final concentrations) was added to start the reaction. The plate was transferred into a ViewLux high-throughput CCD imager where the reaction progress was measured in a discontinuous kinetic mode (two reads spaced 2 hours apart, with intermediate room temperature incubation of the covered assay plate) by using standard red-fluorescence optics (excitation filter 525 nm, emission filter 598 nm). Enzyme-free and vehicle (DMSO) controls were included for signal normalization.
On the % scale 0 is the no-effect control and ±100 the full control effect; potency means the concentration at half of the fitted maximal effect.

Row | SMILES | Potency | max response, negative = inhibition [%]
1 | CN(C(=O)COC(=O)c1cc(-c2ccco2)nc2ccccc12)C1CCS(=O)(=O)C1 (configuration not stated) | 18.2 µM (active) | 
2 | CC(C)(O)c1ccccc1CC[C@H](SCC1(CC(=O)O)CC1)c1cccc(/C=C/c2ccc3ccc(Cl)cc3n2)c1 | 54.1 µM (active) | 
3 | Oc1ccc(N=Cc2sc3ccccc3c2Cl)cc1 |  | -10.8
4 | Cc1ccc(-c2nc(SCc3ccc(Br)cc3)n3[nH]c(=O)cc3n2)cc1 | 11.5 µM (active) | 
5 | CS(=O)(=O)c1ccc2nc(NC(=O)c3ccc(Cl)nc3)sc2c1 |  | 0.0289
6 | C=C1c2cccc(OC)c2O[C@H](C(=O)OCC)[C@@H]1CCCCCC |  | -13.8
7 | COc1ccc(-c2nc3c(c(SCC(=O)Nc4ccc(C(=O)O)cc4)n2)Cc2ccccc2O3)cc1 | 5.13 µM (active) | 
